Measurements taken from PubChem BioAssay (EPA / NIEHS).
Values joined by “and” are separate entries in the source; they are usually repeats but may differ in a detail not shown here. Equal values may be shown once. A structure can be active in one record and inactive in another. Active and inactive are the calls of the source. The calls were made as follows, unless noted: active = hit-call score of the fitted dose curve at least 0.9, where 1 is the maximum; inactive = score below 0.9.

How the values were obtained:
[1] = target: Peroxisome proliferator-activated receptor gamma (Homo sapiens) (UniProt P37231); test: OT_PPARg_PPARgSRC1_1440: Odyssey Thera (OT) 24-hour Protein-Complementation Assay for Peroxisome Proliferator-activated Receptor Gamma/ SRC-1 Co-activator (AID 2283388; active = hit-call score of the fitted dose curve at least 0.9, where 1 is the maximum)
Chain of Peroxisome proliferator-activated receptor gamma (Homo sapiens) (P37231 whole entry, looked up, the tested form may be a part): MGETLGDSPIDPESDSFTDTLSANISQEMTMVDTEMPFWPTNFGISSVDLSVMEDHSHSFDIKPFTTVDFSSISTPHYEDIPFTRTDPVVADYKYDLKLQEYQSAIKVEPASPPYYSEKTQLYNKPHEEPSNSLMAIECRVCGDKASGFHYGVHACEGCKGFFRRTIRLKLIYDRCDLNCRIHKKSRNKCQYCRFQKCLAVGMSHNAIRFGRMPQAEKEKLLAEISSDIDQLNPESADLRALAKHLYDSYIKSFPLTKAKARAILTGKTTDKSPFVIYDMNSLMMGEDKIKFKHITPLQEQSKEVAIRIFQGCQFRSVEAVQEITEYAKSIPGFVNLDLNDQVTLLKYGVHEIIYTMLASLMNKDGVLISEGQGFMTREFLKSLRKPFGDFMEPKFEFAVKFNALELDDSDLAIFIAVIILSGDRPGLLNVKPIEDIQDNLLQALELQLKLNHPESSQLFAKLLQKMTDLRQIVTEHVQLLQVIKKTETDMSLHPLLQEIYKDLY
How it was run: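 HEK293T transiently transfected with PPARg/SRC-1 split-Venus YFP fusions 48 h before dosing, then treated 24 h at 37C. Fixed cells imaged; nuclear/cytoplasmic 488 nm fluorescence ratio, gain of signal versus DMSO.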

[2] = CEETOX_H295R_11DCORT: CeeTox H295R High-throughput Steroidogenesis Assay for 11-Deoxycortisol (11DCORT) (AID 2283432); conditions: actives raise or lower the signal;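 as to AC50: 11-deoxycortisol secreted into the medium measured by LC-MS/MS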
How it was run: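 H295R cells prestimulated 48 h with 10 uM forskolin, then exposed 48 h to chemical in 0.1% DMSO. 11-Deoxycortisol in medium quantified by HPLC-MS/MS after MTBE extraction; bidirectional fit versus DMSO. MTT viability read in same wells.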

[3] = CEETOX_H295R_OHPREG: CeeTox H295R High-throughput Steroidogenesis Assay for OH-Pregnenolone (OHPREG) (AID 2283434); conditions: actives raise or lower the signal
How it was run: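 Hormone levels in spent medium were measured by tandem mass spectrometry following liquid-liquid extraction. Cells (H295R) had been forskolin-stimulated (10 uM, 48 h) before a 48 h chemical exposure at 0.1% DMSO, with activity fitted in both directions against DMSO.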

[4] = CEETOX_H295R_OHPROG: CeeTox H295R High-throughput Steroidogenesis Assay for OH-Progesterone (OHPROG) (AID 2283435); conditions: actives raise or lower the signal
How it was run: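 H295R human adrenal cells were prestimulated 48 h with 10 uM forskolin, then exposed 48 h to test chemical (0.1% DMSO final). 17alpha-hydroxyprogesterone in medium was measured by HPLC-MS/MS after MTBE extraction; bidirectional fitting vs DMSO.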

[5] = CEETOX_H295R_CORTISOL: CeeTox H295R High-throughput Steroidogenesis Assay for Cortisol (AID 2283438); conditions: actives raise or lower the signal;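 also: cortisol secreted into medium quantified by LC-MS/MS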
How it was run: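 H295R human adrenal cells were prestimulated 48 h with 10 uM forskolin, then exposed 48 h to test chemical (0.1% DMSO final). Medium cortisol was quantified by HPLC-MS/MS after MTBE extraction; bidirectional fitting relative to DMSO baseline.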

[6] = CEETOX_H295R_DOC: CeeTox H295R High-throughput Steroidogenesis Assay for DOC (AID 2283439); conditions: actives raise or lower the signal
How it was run: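 H295R adrenal cells prestimulated 48 h with 10 uM forskolin, then exposed 48 h to test chemical (0.1% DMSO final). Medium 11-deoxycorticosterone extracted with MTBE, quantified by HPLC-MS/MS; bidirectional fit versus DMSO baseline; MTT viability in same wells.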

[7] = CEETOX_H295R_ESTRADIOL: CeeTox H295R High-throughput Steroidogenesis Assay for Estradiol (AID 2283440); conditions: actives raise or lower the signal;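 also: estradiol secreted into medium quantified by LC-MS/MS after dansyl derivatisation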
How it was run: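 H295R cells pre-stimulated 48 h with 10 uM forskolin, then exposed 48 h to chemical in 0.1% DMSO. Medium estradiol quantified by MTBE extraction, dansyl derivatisation and HPLC-MS/MS; bidirectional fit versus DMSO; MTT viability required >/=70%.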

[8] = CEETOX_H295R_ESTRONE: CeeTox H295R High-throughput Steroidogenesis Assay for Estrone (AID 2283441); conditions: actives raise or lower the signal;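 also: estrone secreted into medium measured by LC-MS/MS after dansyl derivatization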
How it was run: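 H295R cells; 48 h forskolin (10 uM) prestimulation; 48 h compound exposure, 0.1% DMSO final. Medium estrone: MTBE extraction, dansyl derivatization, HPLC-MS/MS. Bidirectional fit vs DMSO.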

[9] = CEETOX_H295R_PROG: CeeTox H295R High-throughput Steroidogenesis Assay for Progesterone (PROG) (AID 2283442); conditions: actives raise or lower the signal;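 as to AC50: human H295R adrenal cells primed with 10 µM forskolin before dosing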
How it was run: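 H295R adrenal cells prestimulated 48 h with 10 uM forskolin, then exposed 48 h to test chemical in 0.1% DMSO. Progesterone in medium quantified by HPLC-MS/MS after MTBE extraction; viability checked by MTT in same wells.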

[10] = read-out: Cyclin D2 (CCND2), CCND2 (gene 894); test: LTEA_HepaRG_CCND2: Life Technologies and Expression Analysis (LTEA) Assay for Cyclin D2 (CCND2) using HepaRG (AID 2283449); conditions: mRNA level, 48 h; actives raise or lower the signal
How it was run: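 Read-out is CCND2 mRNA level measured by qRT-PCR in human HepaRG liver cells and normalised to three housekeeping genes. Chemicals were applied for 48 h at up to 100 uM, with gain or loss fitted relative to 0.5% DMSO.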

[11] = read-out: Cyclin Dependent Kinase Inhibitor 1A (CDKN1A), CDKN1A (gene 1026); test: LTEA_HepaRG_CDKN1A: Life Technologies and Expression Analysis (LTEA) Assay for Cyclin Dependent Kinase Inhibitor 1A (CDKN1A) using HepaRG (AID 2283450); conditions: mRNA level, 48 h; actives raise or lower the signal
How it was run: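 Differentiated HepaRG cells in serum-free induction medium, exposed 48 h in duplicate to eight half-log concentrations up to 100 uM in 0.5% DMSO. mRNA measured by TaqMan qRT-PCR, normalized to ACTB, GAPDH, POLR2A; bidirectional fit versus DMSO.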

[12] = read-out: Cyclin D1 (CCND1), CCND1 (gene 595); test: LTEA_HepaRG_CCND1: Life Technologies and Expression Analysis (LTEA) Assay for Cyclin D1 (CCND1) using HepaRG (AID 2283451); conditions: mRNA level, 48 h; actives raise or lower the signal;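 as to AC50: TaqMan qRT-PCR transcript level normalised to ACTB GAPDH and POLR2A housekeeping genes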
How it was run: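 Differentiated HepaRG cells exposed 48 h in serum-free induction medium to eight half-log concentrations from 100 uM top, 0.5% DMSO, duplicates. CCND1 mRNA measured by Fluidigm TaqMan qRT-PCR, normalised to ACTB, GAPDH, POLR2A; bidirectional fit.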

[13] = read-out: catalase (CAT), CAT (gene 847); test: LTEA_HepaRG_CAT: Life Technologies and Expression Analysis (LTEA) Assay for catalase (CAT) using HepaRG (AID 2283452); conditions: mRNA level, 48 h; actives raise or lower the signal;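 as to AC50: TaqMan qRT-PCR signal normalized to ACTB GAPDH and POLR2A housekeeping genes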
How it was run: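 Expression of CAT was quantified by TaqMan qRT-PCR with ACTB/GAPDH/POLR2A normalization after 48 h chemical exposure of HepaRG. Eight-point half-log series, top 100 uM, in 0.5% DMSO; gain or loss fitted against vehicle.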

[14] = read-out: flavin-containing dimethylaniline monooxygenases 3 (FMO3), FMO3 (gene 2328); test: LTEA_HepaRG_FMO3: Life Technologies and Expression Analysis (LTEA) Assay for flavin-containing dimethylaniline monooxygenases 3 (FMO3) using HepaRG (AID 2283453); conditions: mRNA level, 48 h; actives raise or lower the signal;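 as to AC50: FMO3 transcript by TaqMan qRT-PCR normalized to ACTB GAPDH and POLR2A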
How it was run: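 HepaRG, 48 h exposure, 8-pt half-log series from 100 uM, 0.5% DMSO vehicle, duplicates; FMO3 transcript by Fluidigm TaqMan qRT-PCR, housekeeping-normalized; gain/loss fit vs DMSO.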

[15] = read-out: Cytochrome P450 (CYP1A1), CYP1A1 (gene 1543); test: LTEA_HepaRG_CYP1A1: Life Technologies and Expression Analysis (LTEA) Assay for Cytochrome P450 (CYP1A1) using HepaRG (AID 2283454); conditions: mRNA level, 48 h; actives raise or lower the signal
How it was run: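 Differentiated human HepaRG cells, after 48 h plating, exposed in duplicate for 48 h in serum-free induction medium to 8 half-log concentrations up to 100 uM in 0.5% DMSO. CYP1A1 mRNA by qRT-PCR, normalized to ACTB/GAPDH/POLR2A; bidirectional fit versus DMSO.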

[16] = read-out: CFLAR gene, CFLAR (gene 8837); test: LTEA_HepaRG_CFLAR: Life Technologies and Expression Analysis (LTEA) Assay for CFLAR gene using HepaRG (AID 2283455); conditions: mRNA level, 48 h; actives raise or lower the signal
How it was run: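 HepaRG, 48 h exposure, 8-pt conc-response (100 uM top, half-log), 0.5% DMSO vehicle, duplicates. CFLAR expression by qRT-PCR; ACTB/GAPDH/POLR2A normalization; gain or loss fit vs DMSO baseline.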

[17] = read-out: Forkhead box O1 (FOXO1), FOXO1 (gene 2308); test: LTEA_HepaRG_FOXO1: Life Technologies and Expression Analysis (LTEA) Assay for Forkhead box O1 (FOXO1) using HepaRG (AID 2283456); conditions: mRNA level, 48 h; actives raise or lower the signal
How it was run: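 Readout is FOXO1 transcript level by multiplexed qRT-PCR against three housekeeping genes, curve-fitted in both directions relative to 0.5% DMSO vehicle. Human HepaRG cultures received chemicals for 48 h, up to 100 uM in half-log steps.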

[18] = read-out: growth arrest and DNA damage 45 (GADD45A), GADD45A (gene 1647); test: LTEA_HepaRG_GADD45A: Life Technologies and Expression Analysis (LTEA) Assay for growth arrest and DNA damage 45 (GADD45A) using HepaRG (AID 2283458); conditions: mRNA level, 48 h; actives raise or lower the signal
How it was run: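 Differentiated HepaRG cells were exposed in duplicate for 48 h in serum-free induction medium to 8-point half-log concentrations up to 100 uM in 0.5% DMSO. GADD45A mRNA was measured by TaqMan qRT-PCR, normalized to ACTB, GAPDH and POLR2A, with bidirectional fitting versus DMSO.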

Measured: AC50

CCCCCCCCSC(=O)Oc1cc(Cl)nnc1-c1ccccc1
inactive: [1]

CC(C#N)CCC#N (configuration not stated)
inactive: [1]

CC1(C)Cc2cccc(O)c2O1
inactive: [1]

C[C@]12CC[C@H](O)CC1=CC[C@@H]1[C@@H]2CC[C@]2(C)C(=O)CC[C@@H]12
inactive: [1] | [6] | [7] | [8] | [9]
active: [2] 41.1 µM | [3] 14.1 µM | [4] 1.13 µM | [5] 7.72 µM

N#CN=C(N)N
inactive: [1]

O=S(=O)(c1ccc(Cl)cc1)c1ccc(Cl)cc1
inactive: [1]

O=C(O)C(Cl)(Cl)Cl
active: [13] 0.207 µM | [15] 50 µM
inactive: [1] | [10] | [11] | [12] | [13] | [14] | [15] | [16] | [17] | [18]

Cc1ccc(N)cc1Cl
inactive: [1]

OCc1ccco1
inactive: [1]

C=CCc1ccc(OC)cc1
inactive: [1]

COc1cc(-c2ccc(N)c(OC)c2)ccc1N
inactive: [1] | [3] | [4] | [9] | [10] | [11] | [12] | [13] | [14] | [16] | [17] | [18]
active: [3] 82.6 µM | [4] 1.9 µM | [9] 35.4 µM | [12] 32.7 µM | [14] 72.6 µM | [15] 20.6 µM and 24.2 µM

CC(C)OC(=O)Nc1ccccc1
inactive: [1] | [3] | [4] | [9]

CC(C)(C)c1cc(O)ccc1O
inactive: [1] | [10] | [11] | [12] | [13] | [14] | [15] | [16] | [17] | [18]

Cc1ccccc1N
inactive: [10] | [11] | [12] | [13] | [14] | [15] | [16] | [17] | [18]

O=C(O)C(F)(F)C(F)(F)C(F)(F)C(F)(F)C(F)(F)C(F)(F)F
inactive: [10] | [11] | [12] | [13] | [14] | [15] | [16] | [17] | [18]

C1CCC(NC2CCCCC2)CC1
inactive: [2] | [3] | [4] | [5] | [6]
active: [9] 12.7 µM

CC(C)(C)CC(C)(C)c1ccc(O)cc1
inactive: [11] | [12] | [14] | [16] | [17]
active: [13] 2.44 µM | [15] 81.5 µM | [18] 81.5 µM

CCC(C)(C)c1ccc(O)c(C(C)(C)CC)c1
inactive: [1] | [10] | [11] | [12] | [13] | [14] | [16] | [17] | [18]
active: [15] 74 µM

ClCC(Cl)CCl
inactive: [10] | [11] | [12] | [13] | [14] | [15] | [16] | [17] | [18]
